Data: PubChem BioAssay (Tox21)
Inconclusive results are not listed. Values without a mark were called inactive. Calls follow the shape of the dose curve; as a rule, active = well fitted cell-killing curve with a large enough effect in the repeat runs; inconclusive = weak or mixed curves; inactive = flat fitted curve, though single readings scatter. Positions of bridges follow the written chain, without caps; N, C: chain ends. Where a SMILES comes first, the peptide text is derived from it. Non-standard residues stand in square brackets, D forms with d. Residues, ends and D or L forms follow the SMILES beside them. hArg = N=C(N)NCCCC[C@H](N)C(=O)O; Mpa = O=C(O)CCS

experiment: qHTS RealTime-Glo MT Cell Viability Assay in HepG2 cells - 16 hour (AID 1224885); conditions: RealTime-Glo luminescence; series mostly up to 76.8 µM; activity change, negative = cytotoxic: at the top concentration; also: nearly all actives have a fitted effect of over 50% in size
Summary of the method: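 qHTS, HepG2, 600 cells/well, RealTime-Glo (NanoLuc + prosubstrate) added with cells; 5 h preincubation; DMSO compound addition; 37 C; luminescence at 0/8/16/24/32/40 h.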
% is scaled to controls: 0 for no effect and ±100 for the full control effect.

| SMILES | activity change, negative = cytotoxic |
| --- | --- |
| COc1ccc2c(c1)c1c3n2CCN(C)C3=NCC1 | 0.877% [at 35.3 µM] |
| Cn1c(=O)c2[nH]c(Br)nc2n(C)c1=O | 4.36% [at 35.3 µM] |
| CC(=O)C1C(=O)C=C(C)OC1=O (configuration not stated) | 3.26% |
| CN(C)CCN(C)CCO | 1.73% |
| CC(C)C1OCCN1CCOC(=O)NCCCCCCNC(=O)OCCN1CCOC1C(C)C (configuration not stated) | 1.15% |
| CC(=O)O[C@H]1C[C@@H]2CC[C@@]1(C)C2(C)C | 3.91% |
| CN1C[C@@H]2C[C@H]1CN2c1cc2c(cc1F)c(=O)c(C(=O)O)cn2C1CC1 | 6.14% [at 15.8 µM] |
| CC1(C)CC(OC(=O)CCCCCCCCC(=O)OC2CC(C)(C)NC(C)(C)C2)CC(C)(C)N1 | -0.753% [at 15.8 µM] |
| C=Cc1ccc(C(C)(C)C)cc1 | 3.22% |
| CCOc1ccccc1OCC1CNCCO1 (configuration not stated) | 2.55% [at 35.3 µM] |
| N[C@@H](Cc1ccc(O)cc1)C(=O)O | 0.618% [at 6.97 µM] |
| O=C(CCCCC(=O)Nc1c(I)cc(I)c(C(=O)O)c1I)Nc1c(I)cc(I)c(C(=O)O)c1I | -5% [at 35.3 µM] |
| O=C1NC(c2ccccc2)(c2ccccc2)C(=O)N1COP(=O)(O)O | 1.3% [at 35.3 µM] |
| OCCN1CCOCC1 | 1.8% |
| CC(C)c1ccc(C=O)cc1 | -0.0039% |
| COc1c2occc2c(OC)c2c(=O)cc(C)oc12 | -13.4% [at 35.3 µM] |
| CCCCOCCOC(=O)COc1ccc(Cl)cc1Cl | 1% |
| CCC(C(=O)OCCN1CCOC(c2ccccc2)C1C)c1ccccc1 (configuration not stated) | -7.59% [at 35.3 µM] |
| C=C(C)[C@@H]1CC=C(C)CC1 | 1.05% |

| SMILES | activity change, negative = cytotoxic |
| --- | --- |
| CC(=O)CC(=O)Nc1ccc(C)cc1C | -1.56% |
| c1ccc2cnccc2c1 | 1.11% |
| CN(C)CCOC(=O)C(c1ccccc1)C1(O)CCCC1 (configuration not stated) | 6.25% [at 35.3 µM] |
| NCc1ccc(S(N)(=O)=O)cc1 | -0.874% [at 35.3 µM] |
| COc1cc(/C=C/C(N)=O)cc(OC)c1OC | 0.485% [at 35.3 µM] |
| NC(=O)[C@@H]1CSSCCC(=O)N[C@@H](CCCCN=C(N)N)C(=O)NCC(=O)N[C@@H](CC(=O)O)C(=O)N[C@@H](Cc2c[nH]c3ccccc23)C(=O)N2CCC[C@H]2C(=O)N1 ([Mpa][hArg]GDWPC-NH2; disulfide 1-7) | 3.78% [at 35.3 µM] |
| O=C1c2ccccc2C(=O)c2cc(Cl)ccc21 | 1.7% [at 6.97 µM] |
| Fc1ccccc1 | -1.92% |
| CC(C)(CO)C(O)C(=O)NCCCO (configuration not stated) | 1.83% |
| CC(=O)c1cc(C)oc1C | 0.0533% |
| COc1cc(OC)nc(O[C@H](C(=O)O)C(OC)(c2ccccc2)c2ccccc2)n1 | 0.119% [at 35.3 µM] |
| CCO | 0.449% |
| C=C(C)c1cccc(C(C)(C)N=C=O)c1 | 2.36% |
| C=CC/C=C/C | 0.0528% |
| CCCCCCCCCOC(=O)CCCCC(=O)OCCCCCCC | 0.954% |
| CC(=O)N[C@@H](CO)C(=O)N[C@@H](CC(=O)O)C(=O)N[C@@H](CCCCN)C(=O)N1CCC[C@H]1C(=O)O (Ac-SDKP-OH) | 1.15% [at 35.3 µM] |
| CCC/C=C(\C=O)CC | 0.0234% |
| CC(C)OC(=O)CCC(=O)OC(C)C | -1.74% |
